rCAG RNA binder – molecules binding r(CAG) RNA repeats; r(CAG) RNA repeat, TO-PRO-1 dye displacement fluorescence; inhibition, % at 3 µM; hit rate 1.3% among 370,000; AID 651821;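 active = inhibition above the plate cutoff, the mean of all test compounds on that plate plus 3 SD, cut at about 35% in these data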;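 note: 0% = DMSO alone and 100% = 100 µM mitoxantrone as full dye displacement; higher means more dye released from RNA so lower well fluorescence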
NadD block – blocks S. aureus nicotinate mononucleotide adenylyltransferase; purified NadD enzyme, colorimetric absorbance read-out; inhibition, % at 20 µM; hit rate 0.78% among 360,000; AID 602399; in the data active = inhibition above about 26%
FAS-TE inh – blocks the thioesterase domain of human fatty acid synthase. inhibition, % at 15 µM. hit rate 0.67% among 360,000. P49327. recombinant FAS-TE, OMFH fluorogenic substrate, fluorescence endpoint. AID 602261;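 active = compounds whose normalised, plate-corrected inhibition of enzyme fluorescence in the single-dose primary screen is 50% or more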;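 note: 0% = DMSO with enzyme and 100% = substrate without enzyme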
NR3A LBD binder – modulates the human NR3A ligand-binding domain; NR3A LBD differential scanning fluorimetry, Tm shift; 0% = protein alone, 100% = glycine-bound protein; Tm shift relative to glycine control, % at 25 µM; hit rate 2.5% among 340,000; AID 1259313;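 active = melting temperature shift of at least 10% of the positive control shift, at one fixed dose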
Active calls of the source: *. In the library only some 4.3% were active in any assay of this set; here they are far more common.

O=C(Nc1scc(-c2ccccc2)c1C(=O)O)c1ccccc1Cl was read as rCAG RNA binder 19, NadD block -4, FAS-TE inh -2 and NR3A LBD binder 1.
O=C(c1cccc(Br)c1)N1CCCC1 was read as rCAG RNA binder -1, NadD block -11, FAS-TE inh -6 and NR3A LBD binder 13*.
`C=CCN1CCOc2ccc(C)cc2S1(=O)=O` gave rCAG RNA binder 1, NadD block -4, FAS-TE inh -3 and NR3A LBD binder 10*.
`CCOc1ccc(S(=O)(=O)N2CCCC2)cc1` gave rCAG RNA binder -3, NadD block 5, FAS-TE inh -4 and NR3A LBD binder 13*.
Screening Cc1ccc(-n2c(Cc3cccs3)nnc2SCC(=O)Nc2ccc(OCc3ccccc3)cc2)cc1 returned rCAG RNA binder 7.
COc1cccc(C(=O)Nc2ccc(S(=O)(=O)Nc3onc(C)c3C)cc2)c1 was read as rCAG RNA binder 16, NadD block -2, FAS-TE inh -3 and NR3A LBD binder -2.
CC(C)(C)N1C(=O)Cc2c1nc(N)c1c(N)nc(N3CCCCC3CO)c(C#N)c21 (centres undefined) was read as NadD block 37*, FAS-TE inh 19 and NR3A LBD binder -11.
For CCOc1ccc(C(=O)Nc2ccc(NC(=O)c3ccccc3)c(C)c2)cc1[N+](=O)[O-] the results were rCAG RNA binder -1, NadD block -3, FAS-TE inh -4 and NR3A LBD binder 18*.
COc1ccc(N2CCN(C(=O)C3CCN(S(=O)(=O)c4ccc5c(c4)CC(C)N5C(=O)C4CC4)CC3)CC2)cc1 (centres undefined) was read as rCAG RNA binder -5.
Screening CN1C(=O)C[C@@](C#N)(C(=O)Nc2nc3ccc(F)cc3s2)[C@H]1c1ccccc1 returned rCAG RNA binder 3.
COc1cccc(Nc2nn3c(=O)c4ccccc4nc3s2)c1 was read as NadD block 9, FAS-TE inh 1 and NR3A LBD binder 23*.
Cc1ccsc1/C=N/NC(=O)c1nnn(-c2nonc2N)c1CN(C)c1ccccc1 was read as rCAG RNA binder 10, NadD block 13, FAS-TE inh 18 and NR3A LBD binder 2.
`NS(=O)(=O)c1ccc(C(=O)Nc2ccc(-c3nc4cccnc4s3)cc2)cc1` gave rCAG RNA binder 1, NadD block 26, FAS-TE inh -2 and NR3A LBD binder 30*.
`Cc1ccc(Nc2nnc(SCC(=O)Nc3cccc(S(=O)(=O)N4CCCCC4)c3)s2)cc1` gave rCAG RNA binder 8, NadD block 20, FAS-TE inh 30 and NR3A LBD binder 18*.
For O=C(Nc1ccccc1)Nc1ccc(Nc2ccccc2)cc1 the results were rCAG RNA binder 9, NadD block 2, FAS-TE inh 1 and NR3A LBD binder 29*.
`Cc1ccc(N(C)S(=O)(=O)c2c[nH]c3ccc([N+](=O)[O-])cc23)cc1` gave rCAG RNA binder 17, NadD block -12, FAS-TE inh -96 and NR3A LBD binder 117*.
For Cc1ccc(/C=C/C(=O)N2CCN(c3cccc(C(F)(F)F)c3)CC2)cc1 the results were rCAG RNA binder -2, NadD block -4, FAS-TE inh 13 and NR3A LBD binder 21*.
Screening O=C(NC1CCCCN(Cc2ccc(Cl)cc2)C1=O)c1ccc(COc2ccccc2)cc1 (centres undefined) returned rCAG RNA binder 11.
For CCOC(=O)c1c(N)sc(C(=O)Nc2ccccc2)c1C the results were rCAG RNA binder -2, NadD block -8, FAS-TE inh 2 and NR3A LBD binder 27*.
For CS(=O)(=O)c1cnc2c(-c3ccc(F)cc3)cnn2c1N the results were rCAG RNA binder -2, NadD block 3, FAS-TE inh -3 and NR3A LBD binder 37*.
Screening COCCNC(=O)COc1ncnc2ccc(Br)cc12 returned rCAG RNA binder 4, NadD block 0, FAS-TE inh -5 and NR3A LBD binder 13*.
`C=CCNC(=O)C1CC2Cn3c(nc4cc5ccccc5cc43)C2N1C` (centres undefined) gave rCAG RNA binder 3, NadD block 1, FAS-TE inh -6 and NR3A LBD binder 12*.
For CCOC(=O)N[C@H](C(=O)N1CCC[C@H]1C(=O)NCc1ccccc1)C(C)C the results were rCAG RNA binder 2.
For Cc1cccc(-[n+]2c(C)cc(C)c3c(=O)[nH]c(=O)[nH]c32)c1 the results were rCAG RNA binder 5, NadD block 0, FAS-TE inh -6 and NR3A LBD binder 12*.
COC(=O)[C@]12C[C@H](CC(=O)NCc3ccccc3)C(=O)N(Cc3ccco3)C1=C[C@H](C(C)(C)C)O[C@@H]2C was read as rCAG RNA binder 1.
`S=C(NCc1ccc(Cl)cc1)Nc1ccccc1` gave rCAG RNA binder 2, NadD block -2, FAS-TE inh 15 and NR3A LBD binder -6.
For CNC(=O)NC(=O)CSc1cccc(C(F)(F)F)c1 the results were rCAG RNA binder -2, NadD block 2, FAS-TE inh -5 and NR3A LBD binder 2.
`CCCN1C(=O)c2[nH]nc(-c3ccccc3)c2C1c1ccc(F)cc1` (centres undefined) gave rCAG RNA binder 0.
For CCCS(=O)(=O)c1c(S(=O)(=O)CCC)c2c(N)cccn2c1C(=O)c1ccc(OC)cc1 the results were rCAG RNA binder 19, NadD block 13, FAS-TE inh 11 and NR3A LBD binder -6.
Cc1cc(C)c(O)c(-c2cc(C(=O)NCCc3ccc(S(N)(=O)=O)cc3)[nH]n2)c1 was read as rCAG RNA binder 12, NadD block -7, FAS-TE inh 6 and NR3A LBD binder -5.
For Cc1ccc(S(=O)(=O)N/N=C/c2ccc(OCC(=O)Nc3ccccc3Cl)cc2)cc1 the results were rCAG RNA binder 20, NadD block 2, FAS-TE inh 26 and NR3A LBD binder 18*.
`O=c1oc(-c2ccccc2)nc2sc3c(c12)CCC3` gave rCAG RNA binder 21, NadD block -4, FAS-TE inh 41 and NR3A LBD binder -1.
`COc1ccc(S(=O)(=O)N2CCCC2CNC(=O)C(=O)Nc2ccc(F)cc2)cc1` (centres undefined) gave rCAG RNA binder -2, NadD block -9, FAS-TE inh 6 and NR3A LBD binder 11*.
For Cc1oc(C(C)(C)C)cc1-c1cc(NC(=O)c2ccc([N+](=O)[O-])cc2)n[nH]1 the results were rCAG RNA binder 1, NadD block 14, FAS-TE inh -17 and NR3A LBD binder 15*.
O=C(/C=C/c1ccc(F)cc1)Nc1ccc(S(=O)(=O)N2CCOCC2)cc1 was read as rCAG RNA binder 3, NadD block -4, FAS-TE inh 14 and NR3A LBD binder 22*.
Screening CS(=O)(=O)N(CC(=O)N/N=C/c1ccccc1C(=O)O)c1cccc(Cl)c1Cl returned rCAG RNA binder 6, NadD block 2, FAS-TE inh -4 and NR3A LBD binder -1.
Screening Cc1ccccc1CSc1nnc(NC(=O)C2COc3ccccc3O2)s1 (centres undefined) returned rCAG RNA binder 24, NadD block 8, FAS-TE inh 14 and NR3A LBD binder 2.
Screening Cc1ccc2cc(CCNC(=O)c3cc4ccccc4o3)c(=O)[nH]c2c1C returned rCAG RNA binder 3, NadD block 0, FAS-TE inh 8 and NR3A LBD binder 2.
